# Source: PubChem BioAssay (NCATS)
# A number with no mark means an inactive call. Results filed as inconclusive are left out. Where a call stands in place of a potency, no number is given. Active and inactive are the calls of the source. Unless noted, calls follow the shape of the dose curve; as a rule, active = well fitted curve in the direction sought with a large enough effect; inconclusive = small, poorly fitted or top-dose-only effect, or another doubt; inactive = no such curve, though single readings can be large; an effect the other way counts as inactive or inconclusive.
# Assays:
# [1] = AP1 Signaling Pathway (AID 357; active = well fitted curve in either direction with a large enough effect, not every such curve was filed as active;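 also: ME-180 reporter cells stimulated with EGF at its EC50 level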); conditions: ME-180 AP-1-bla reporter, EGF-induced, beta-lactamase ratio, 5 h; at 38 µM (top of the series)
# How it was run: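 Beta-lactamase reporter under AP-1 response element, ME-180 background. Stimulus: EC50 EGF. Compound exposure 5 h, 37 °C. Detection: CCF4, 2.5 h RT, 460/530 nm. Values: AC50 from titration.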
# [2] = NFAT Signaling Pathway (AID 444; active = well fitted curve in either direction with a large enough effect, not every such curve was filed as active;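 also: carbachol stimulus at about its EC50 of 1 µM final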); conditions: Jurkat NFAT-bla M1, carbachol, beta-lactamase ratio, 5 h; at 38 µM (top of the series)
# How it was run: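 Read-out: CCF4 FRET ratio (460 nm/530 nm) after 1 h RT dye loading, used for %activity and AC50 from titration series. Cells: Jurkat NFAT-β-lactamase/M1 line, treated with compound plus 1 uM carbachol for 5 h, 37 °C.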
# [3] = Stat Signaling Pathway (AID 446; active = well fitted curve in either direction with a large enough effect, not every such curve was filed as active;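 also: ME-180 cervical cancer cells given 40 pM IL-6 alongside compound; SIE-controlled beta-lactamase reporter measured as 460/530 nm FRET emission ratio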); conditions: ME-180 (cervical carcinoma) SIE beta-lactamase reporter, IL-6 stimulated, 5 h; at 38 µM (top of the series)
# How it was run: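 Emission at 460 and 530 nm (excitation 405 nm) reports SIE-controlled beta-lactamase in ME-180 cells. Cells received compound with 40 pM IL-6 for 5 hrs at 37 C; data scaled between 300 pM IL-6 and 125 nM JAK-inhibitor controls.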
# [4] = target: Glucocorticoid receptor (Homo sapiens) (UniProt P04150); test: GR-GFP Redistribution (AID 450;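 active = compounds whose dose series gives a full or clear partial fitted curve of increased nuclear translocation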; also: potency is read from the fitted curve at half-maximal effect); conditions: U2OS GR-GFP nuclear translocation, laser cytometry, 2 h
# [5] = target: Mitogen-activated protein kinase 10 (Mus musculus) (UniProt Q61831); test: JNK3 AlphaScreen Assay (AID 530; active = well fitted curve in either direction with a large enough effect, not every such curve was filed as active;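 also: kinase came from lysate of stimulated human HepG2 cells; signal reports phosphorylation of biotinylated GST-cJun 1-79 at Ser73 with 10 µM ATP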)
# How it was run: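 qHTS titrations with 15 min compound pre-incubation before adding ATP (10 uM final). Read-out: AlphaScreen of Ser73-phosphorylated biotin-GST-cJun using HepG2 lysate JNK3 activated by IL-1β and TNFα.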
# [6] = target: 3',5'-cyclic-AMP phosphodiesterase 4B (Homo sapiens) (UniProt Q07343); test: qHTS Assay for Inhibitors of PDE-IV (AID 607; active = well fitted activation curve with a large enough effect in the main read-out, with a control signal flat, not every such curve was filed as active)
# How it was run: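 The readout is membrane depolarisation from a cAMP-sensing CNG channel, detected with a potential dye at ex 535/em 590. Cells were HEK293-derived (endogenous PDE-IV) at 1000 cells/well, titrated up to 22.9 uM final.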
# [7] = target: Guanine nucleotide-binding protein G(i) subunit alpha-1 (Homo sapiens) (UniProt P63096); test: qHTS Assay for Inhibitors of RGS12 GoLoco Motif Activity (Green Fluorophore) (AID 879);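 also: negative values mean loss of peptide binding seen as reduced polarization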
# How it was run: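 A drop in FITC polarization marked displacement of the FITC-tagged RGS12 GoLoco peptide (10 nM) from Gαi1 (50 nM). Compounds were incubated 10 min at room temperature in Tris pH 7.5 buffer containing 150 mM NaCl, 0.1 mM GDP and 0.05% NP40; unlabeled peptide titration served as control.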
# [8] = target: Cytochrome P450 2C9 (Homo sapiens) (UniProt P11712); test: qHTS Assay for Inhibitors and Substrates of Cytochrome P450 2C9 (AID 883); also: nearly all actives have a fitted effect of over 60% in size
# How it was run: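 Turnover of Luciferin-H (100uM, KM) by 10nM human CYP2C9 was measured over 60 min at 37C with NADPH regeneration; inhibitors and some substrates reduce luminescence. Data normalized to sulphaphenazole 57uM.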
# [9] = target: Cytochrome P450 3A4 (Homo sapiens) (UniProt P08684); test: qHTS Assay for Activators of Cytochrome P450 3A4 (AID 885); also: nearly all actives have a fitted effect of over 65% in size
# How it was run: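 Activators are scored by enhanced luminescence from CYP3A4 conversion of luciferin-PPXE (25uM, equal to KM) to luciferin, after 60 min at RT with an NADPH-regenerating system.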
# [10] = qHTS Assay for Identification of Small Molecule Agonists for Thrombopoietin (TPO) Signaling Pathway (AID 917)
# How it was run: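 Cell-based luciferase reporter screen. Mouse Ba/F3 line stably expressing human TPO receptor; IL-3 removed overnight before plating. Co-treatment with compound and EC50 TPO (26 pM), 24 hrs at 37 C, then luminescence.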
# [11] = target: Pyruvate kinase (Leishmania mexicana) (UniProt Q27686); test: qHTS Validation Assay for Inhibitors of Leishmania Mexicana Pyruvate Kinase (AID 945)
# How it was run: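 qHTS eight-point titrations against 0.2 nM LmPYK (E451W) in imidazole buffer pH 7.2 with 0.5 mM PEP, 0.1 mM ADP; 1 h, room temperature. Readout: PKLight luminescence, normalized to neutral DMSO wells.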
# [12] = target: Pyruvate kinase PKM (Homo sapiens) (UniProt P14618); test: qHTS Assay for Activators of Human Muscle Pyruvate Kinase (AID 954; active = well fitted curve in the direction sought with a large enough effect, not every such curve was filed as active)
# How it was run: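 PKM2, human, >95% pure, 0.1 nM; PEP 0.5 mM (Km), ADP 0.1 mM; 50 mM imidazole pH 7.2, 50 mM KCl, 0.01% Tween 20, 0.05% BSA; 1 h RT; luciferase luminescence readout.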
# [13] = target: Alpha-galactosidase A (Homo sapiens) (UniProt P06280); test: Counterscreen for Glucocerebrosidase Inhibitors: qHTS Assay for Human alpha-Galactosidase at pH 4.5 (AID 992)
# How it was run: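 Fluorogenic 4-MU alpha-D-galactoside (80 uM) hydrolysis, 2 nM enzyme, pH 4.5 citrate buffer + 0.005% Tween-20; 20 min RT; NaOH/glycine pH 10 stop; Ex365/Em440. Compounds titrated 0.7 nM–77 uM; Hill-equation AC50.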
# [14] = target: alpha-glucosidase (Oryza sativa, rice) (UniProt Q653V4); test: Counterscreen for Glucocerebrosidase Inhibitors: qHTS Assay for Rice alpha-Glucosidase at pH 5.0 (AID 997)
# How it was run: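 Endpoint fluorogenic assay at pH 5.0: compounds (0.7 nM to 77 uM) titrated against 4 nM rice enzyme and 400 uM 4-MU-alpha-glucoside for 20 min at room temperature; NaOH/glycine stop, read ex 365/em 440 nm, Hill-fitted AC50.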
# [15] = Validation of Assay for Modulators of Lamin A Splicing (AID 1459; active = well fitted curve in the direction sought with a large enough effect in the signal ratio; the % refers to the signal ratio;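 also: cells exposed to compound for two days before reading; ratio rise marks activators and ratio drop marks inhibitors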)
# How it was run: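 HeLa S3 lamin A-EGFP/DsRed2 stable clone, 600 cells/well, Opti-MEM 2% FBS; compounds by pin tool; 48 hrs, 37 °C/5% CO2; Acumen 488 nm scan, objects 10-100 um; GFP/RFP intensity ratio.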
# [16] = target: DNA repair nuclease/redox regulator APEX1 (Homo sapiens) (UniProt P27695); test: qHTS Validation Assay for Inhibitors of the Human Apurinic/apyrimidinic Endonuclease 1 (APE1) (AID 1705;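 also: TAMRA fluorescence gain over two minutes as APE1 cuts a quenched THF abasic duplex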)
# How it was run: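 qHTS, 1536-well. APE1 + cpd 15 min RT → 50 nM TAMRA/BHQ-2 THF-abasic dsDNA substrate → kinetic fluorescence, 3 reads/60 s; delta(read3−read1) = reaction progress. No-enzyme buffer = negative control.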
# [17] = Counterscreen for APE1 Inhibitors: Fluorescent Dye Displacement Validation Assay (AID 1707)
# How it was run: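 Endpoint fluorescence read at 480 nm excitation / 540 nm emission; DNA-binding compounds lower signal by displacing 250 nM Thiazole Orange from 50 nM dsDNA containing a tetrahydrofuran abasic site, Tris-HCl pH7.5 buffer with NaCl and MgCl2.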
# [18] = target: Endonuclease 4 (Escherichia coli (strain K12)) (UniProt P0A6C1); test: Counterscreen for APE1 Inhibitors: qHTS Validation Assay for Inhibitors of Endonuclease IV (AID 1708)
# How it was run: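 Incision of a double-stranded 50 nM TAMRA/BHQ-2 abasic substrate was followed kinetically (525/598 nm, reads every 60 s) after 15 min enzyme–compound preincubation with 2 nM EndoIV in pH 7.5 Tris buffer with MgCl2, DTT and Tween-20; concentration-response format.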
# [19] = qHTS for differential inhibitors of proliferation of Plasmodium falciparum line 7G8 (AID 1815);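 also: potency is read from the fitted curve at half-maximal effect; parasite growth measured after three days of incubation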
# [20] = qHTS for differential inhibitors of proliferation of Plasmodium falciparum line GB4 (AID 1816); conditions: Potency: Plasmodium falciparum GB4 proliferation inhibition;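 also: potency is read from the fitted curve at half-maximal effect; parasite growth measured after 72 h incubation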
# [21] = qHTS for differential inhibitors of proliferation of Plasmodium falciparum line 3D7 (AID 1876); also: potency is read from the fitted curve at half-maximal effect
# [22] = qHTS for differential inhibitors of proliferation of Plasmodium falciparum line D10 (AID 1877);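 also: potency is read from the fitted curve at half-maximal effect; parasites grown with compound for 72 h before DNA staining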
# [23] = qHTS for differential inhibitors of proliferation of Plasmodium falciparum line Dd2 (AID 1882); conditions: Potency: Plasmodium falciparum Dd2 proliferation inhibition; also: nearly all actives have a fitted effect of over 65% in size
# How it was run: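 SYBR Green DNA fluorescence (ex 485, em 535 nm) after overnight lysis quantifies parasite growth; compound exposure lasted 72 h at 37 C on infected red cells at 2.5% hematocrit, 0.3% parasitemia (final). Artemisinin 0.29 uM and vehicle wells define normalization.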
# [24] = qHTS for differential inhibitors of proliferation of Plasmodium falciparum line W2 (AID 1883); conditions: Potency: Plasmodium falciparum W2 proliferation inhibition;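 also: potency is read from the fitted curve at half-maximal effect; parasites grown with compound for 72 h before lysis and staining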
# [25] = qHTS for differential inhibitors of proliferation of Plasmodium falciparum line HB3 (AID 1886); conditions: Potency: Plasmodium falciparum HB3 proliferation inhibition;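 also: potency is read from the fitted curve at half-maximal effect; parasites grown with compound for 72 h before SYBR Green readout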
# [26] = target: Ferritin light chain (Equus caballus) (UniProt P02791); test: qHTS Validation Assay for Identification of Novel General Anesthetics (AID 2323)
# How it was run: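 Fluorescence at 535 nm (excitation 380 nm) reported loss of 1-AMA binding to horse-spleen apoferritin (10 uM) in PBS with 50% saturated 1-aminoanthracene, after 10 min room-temperature incubation with compound; values from Hill fits of normalized response.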
# [27] = target: ATP-dependent DNA helicase Q1 (Homo sapiens) (UniProt P46063); test: qHTS Validation Assay for Inhibitors of RecQ-Like Dna Helicase 1 (RECQ1) (AID 2353)
# How it was run: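 RECQ1T1 50 nM; forked duplex (20 bp + 30-nt ss tails) 200 nM, ATP 2 mM final; pH 8.0, 2 mM MgCl2, 2.5 ug/ml poly(dI-dC); 15 min compound preincubation; discontinuous kinetic read over 2 h at RT.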
# [28] = target: RecQ-like DNA helicase BLM (Homo sapiens) (UniProt P54132); test: qHTS Validation Assay for Inhibitors of Bloom's syndrome helicase (BLM) (AID 2364)
# How it was run: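 Forked 20-bp duplex substrate (200 nM, TAMRA/BHQ-2) plus 2 mM ATP added after 15 min compound preincubation with 50 nM enzyme, pH 8.0, poly(dI-dC) 2.5 ug/ml. Strand separation followed by fluorescence (525/598 nm) over 2 h, normalized to enzyme-free and DMSO controls.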
# [29] = Validation screen for small molecules that induce DNA re-replication in MCF 10A normal breast cells (AID 463097); also: nearly all actives have a fitted effect of over 60% in size
# How it was run: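 Image-based qHTS: normal breast cells are incubated with compound for 48 hr, stained with Hoechst, and scanned for total nuclear fluorescence. Compounds raising the fraction of nuclei with elevated DNA content count as re-replication inducers.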
# [30] = Quantitative high throughput screen for delayed death inhibitors of the malarial parasite plastid, 96 hour incubation (AID 488745); also: potency is read from the fitted curve at half-maximal effect; nearly all actives have a fitted effect of over 70% in size
# How it was run: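 Readout is firefly luciferase luminescence from an integrated reporter in P. falciparum; lower signal marks inhibited growth. Cultures at 2% hematocrit and 0.1% parasitemia were treated with compound across two generations (96 h, 37 C, 5% CO2).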
# [31] = target: M-phase phosphoprotein 8 (Homo sapiens) (UniProt Q99549); test: qHTS Validation Assay for Inhibitors for MPP8 Chromodomain Interactions with Methylated Histone Tails (AID 488949);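 also: 50 nM MPP8 with 50 nM peptide preformed then compounds added for 30 min; AlphaScreen signal from MPP8 chromodomain bound to biotinylated H3K9me3 peptide; top concentration of the series differs between compounds; nearly all actives have a fitted effect of over 55% in size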
# How it was run: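 50 nM MPP8 + 50 nM b-H3K9me3 peptide, PBS pH 7.4/0.01% Tween-20, 30 min RT; + cpd 30 min RT; + AlphaScreen donor/Ni-chelate acceptor beads 10 ug/mL final, 30 min dark; luminescence read.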
# [32] = target: Galactokinase (Homo sapiens) (UniProt P51570); test: qHTS Validation Assay for Inhibitors of Human Galactokinase (GALK) (AID 493189)
# How it was run: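 5 nM GALK / 100 uM galactose / 35 uM ATP, 20 mM HEPES pH8.0, 5 mM MgCl2, 60 mM NaCl, 1 mM DTT, 0.01% BSA (final). RT 1 h; Kinase-Glo Plus luminescence.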
# [33] = Validation screen for small molecules that induce DNA re-replication in SW480 colon adenocarcinoma cells (AID 504364)
# How it was run: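 Image-based qHTS: compounds were incubated with SW480 cells for 48 hr, nuclei stained with Hoechst, and per-nucleus fluorescence intensity scanned to flag cells with excess DNA content.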
# [34] = target: DNA dC->dU-editing enzyme APOBEC-3G (Homo sapiens) (UniProt Q9HC16); test: qHTS for inhibitors of Vif-A3G interactions: Validation (AID 588379)
# How it was run: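 Yellow fluorescence (Ex 488, Em 500-530) of Vif-coexpressing HeLa A3G-eYFP cells, scanned by Acumen cytometer, reports blocked A3G degradation. Cells plated at 700/well overnight at 37 deg C before compound addition, then a further overnight compound incubation at 37 deg C.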
# [35] = tested on: Zika virus NS2B-NS3 protease; test: Primary screen GU AMC qHTS for Zika virus inhibitors (AID 1347154); also: nearly all actives have a fitted effect of over 70% in size
# How it was run: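 Fluorogenic AMC-substrate cleavage by noncovalent NS2B-NS3 protease complex (25 nM, pH 8.0 Tris buffer with Tween 20) followed for 15 minutes at room temperature (~20% conversion). Percent inhibition from ex340/em450 signal change, fitted by 4-parameter Hill equation.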
# [36] = Primary qHTS for small molecule stabilizers of the endoplasmic reticulum resident proteome: Secreted ER Calcium Modulated Protein (SERCaMP) assay (AID 1508630)
# How it was run: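 The SH-SY5Y reporter protocol was run at 3 concentrations up to 38.3 uM (primary) or 11 concentrations (follow-up): 16 h compound, 100 nM thapsigargin for 4 h, then extracellular luciferase luminescence.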
# Cytochrome P450 3A4 (Homo sapiens), sequence (P08684 whole entry, looked up): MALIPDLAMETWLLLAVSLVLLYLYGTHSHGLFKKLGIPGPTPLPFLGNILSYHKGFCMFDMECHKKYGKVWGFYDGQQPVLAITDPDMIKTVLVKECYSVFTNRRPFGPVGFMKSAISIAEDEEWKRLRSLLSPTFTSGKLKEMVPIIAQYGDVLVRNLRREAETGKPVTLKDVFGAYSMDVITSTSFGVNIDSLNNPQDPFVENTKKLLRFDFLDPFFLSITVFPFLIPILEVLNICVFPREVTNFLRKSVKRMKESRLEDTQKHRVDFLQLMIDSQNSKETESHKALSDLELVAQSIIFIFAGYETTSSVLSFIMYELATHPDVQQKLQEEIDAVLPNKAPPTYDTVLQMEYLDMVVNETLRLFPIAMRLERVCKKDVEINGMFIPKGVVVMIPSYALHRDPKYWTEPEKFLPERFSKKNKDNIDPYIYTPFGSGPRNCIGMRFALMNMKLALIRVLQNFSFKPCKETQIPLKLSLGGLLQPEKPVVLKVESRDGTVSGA
# Glucocorticoid receptor (Homo sapiens), sequence (P04150 whole entry, looked up): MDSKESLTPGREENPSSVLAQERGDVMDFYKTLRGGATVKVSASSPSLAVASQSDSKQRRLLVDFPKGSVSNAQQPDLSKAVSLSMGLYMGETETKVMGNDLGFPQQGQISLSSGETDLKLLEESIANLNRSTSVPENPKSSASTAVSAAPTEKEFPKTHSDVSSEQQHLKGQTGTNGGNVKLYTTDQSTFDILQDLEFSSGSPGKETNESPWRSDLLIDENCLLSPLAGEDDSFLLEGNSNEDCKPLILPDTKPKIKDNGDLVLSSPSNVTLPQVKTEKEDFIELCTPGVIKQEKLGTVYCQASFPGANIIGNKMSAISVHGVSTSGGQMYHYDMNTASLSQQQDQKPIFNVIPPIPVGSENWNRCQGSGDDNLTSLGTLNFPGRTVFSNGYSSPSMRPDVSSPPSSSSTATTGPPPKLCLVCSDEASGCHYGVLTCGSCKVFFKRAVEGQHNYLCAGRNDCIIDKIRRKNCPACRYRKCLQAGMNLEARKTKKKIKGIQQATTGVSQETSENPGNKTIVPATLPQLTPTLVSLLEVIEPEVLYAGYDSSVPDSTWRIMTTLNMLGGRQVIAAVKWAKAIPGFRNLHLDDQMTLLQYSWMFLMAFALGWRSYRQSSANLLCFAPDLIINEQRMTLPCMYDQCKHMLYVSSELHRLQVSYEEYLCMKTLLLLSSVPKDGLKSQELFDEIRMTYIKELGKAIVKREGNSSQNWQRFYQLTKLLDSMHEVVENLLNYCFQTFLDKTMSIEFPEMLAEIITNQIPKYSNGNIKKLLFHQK
# 3',5'-cyclic-AMP phosphodiesterase 4B (Homo sapiens), sequence (Q07343 whole entry, looked up): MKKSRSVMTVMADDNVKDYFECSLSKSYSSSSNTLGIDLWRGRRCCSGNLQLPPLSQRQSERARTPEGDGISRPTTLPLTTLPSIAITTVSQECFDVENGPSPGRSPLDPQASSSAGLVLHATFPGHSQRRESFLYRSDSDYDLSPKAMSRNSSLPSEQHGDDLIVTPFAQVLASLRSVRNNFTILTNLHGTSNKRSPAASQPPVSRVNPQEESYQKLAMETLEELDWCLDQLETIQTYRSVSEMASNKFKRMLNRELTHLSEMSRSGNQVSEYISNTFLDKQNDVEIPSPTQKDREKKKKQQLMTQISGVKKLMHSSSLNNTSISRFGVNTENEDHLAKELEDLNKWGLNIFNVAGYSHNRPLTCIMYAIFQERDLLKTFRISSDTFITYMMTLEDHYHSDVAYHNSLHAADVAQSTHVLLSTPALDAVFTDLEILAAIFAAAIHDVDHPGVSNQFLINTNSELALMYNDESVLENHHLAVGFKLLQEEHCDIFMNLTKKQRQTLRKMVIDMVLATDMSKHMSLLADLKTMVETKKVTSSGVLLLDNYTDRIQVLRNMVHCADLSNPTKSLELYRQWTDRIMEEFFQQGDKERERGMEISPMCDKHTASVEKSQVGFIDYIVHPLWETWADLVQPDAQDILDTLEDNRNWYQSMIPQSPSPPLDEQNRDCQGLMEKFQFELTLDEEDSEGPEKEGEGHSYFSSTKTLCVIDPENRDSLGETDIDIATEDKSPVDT
# Cytochrome P450 2C9 (Homo sapiens), sequence (P11712 whole entry, looked up): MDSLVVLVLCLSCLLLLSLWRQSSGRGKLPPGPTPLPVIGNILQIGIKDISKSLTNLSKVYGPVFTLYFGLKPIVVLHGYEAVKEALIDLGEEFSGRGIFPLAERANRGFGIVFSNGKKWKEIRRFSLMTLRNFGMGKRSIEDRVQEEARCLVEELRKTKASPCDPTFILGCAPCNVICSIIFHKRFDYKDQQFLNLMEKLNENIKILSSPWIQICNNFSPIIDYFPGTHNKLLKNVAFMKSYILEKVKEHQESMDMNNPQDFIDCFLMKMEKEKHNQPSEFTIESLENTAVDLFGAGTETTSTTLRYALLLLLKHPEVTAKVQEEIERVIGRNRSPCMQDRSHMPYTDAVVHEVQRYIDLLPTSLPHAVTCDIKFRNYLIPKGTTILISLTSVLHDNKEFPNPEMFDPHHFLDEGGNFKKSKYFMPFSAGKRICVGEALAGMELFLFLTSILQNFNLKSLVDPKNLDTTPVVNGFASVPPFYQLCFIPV
# Pyruvate kinase (Leishmania mexicana), sequence (Q27686 2-499 E452W): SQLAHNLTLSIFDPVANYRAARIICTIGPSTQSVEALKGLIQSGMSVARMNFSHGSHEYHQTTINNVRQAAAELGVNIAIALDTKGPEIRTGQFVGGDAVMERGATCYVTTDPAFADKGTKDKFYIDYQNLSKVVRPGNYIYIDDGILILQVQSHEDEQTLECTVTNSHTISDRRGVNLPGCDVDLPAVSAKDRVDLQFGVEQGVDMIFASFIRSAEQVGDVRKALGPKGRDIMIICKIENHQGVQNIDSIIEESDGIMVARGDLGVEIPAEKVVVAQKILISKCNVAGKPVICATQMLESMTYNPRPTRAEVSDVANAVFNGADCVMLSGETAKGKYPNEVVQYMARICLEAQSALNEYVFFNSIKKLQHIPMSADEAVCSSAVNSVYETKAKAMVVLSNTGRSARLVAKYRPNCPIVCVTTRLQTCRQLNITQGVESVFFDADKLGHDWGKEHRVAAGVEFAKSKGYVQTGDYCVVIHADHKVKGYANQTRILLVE
# M-phase phosphoprotein 8 (Homo sapiens), sequence (Q99549 whole entry, looked up): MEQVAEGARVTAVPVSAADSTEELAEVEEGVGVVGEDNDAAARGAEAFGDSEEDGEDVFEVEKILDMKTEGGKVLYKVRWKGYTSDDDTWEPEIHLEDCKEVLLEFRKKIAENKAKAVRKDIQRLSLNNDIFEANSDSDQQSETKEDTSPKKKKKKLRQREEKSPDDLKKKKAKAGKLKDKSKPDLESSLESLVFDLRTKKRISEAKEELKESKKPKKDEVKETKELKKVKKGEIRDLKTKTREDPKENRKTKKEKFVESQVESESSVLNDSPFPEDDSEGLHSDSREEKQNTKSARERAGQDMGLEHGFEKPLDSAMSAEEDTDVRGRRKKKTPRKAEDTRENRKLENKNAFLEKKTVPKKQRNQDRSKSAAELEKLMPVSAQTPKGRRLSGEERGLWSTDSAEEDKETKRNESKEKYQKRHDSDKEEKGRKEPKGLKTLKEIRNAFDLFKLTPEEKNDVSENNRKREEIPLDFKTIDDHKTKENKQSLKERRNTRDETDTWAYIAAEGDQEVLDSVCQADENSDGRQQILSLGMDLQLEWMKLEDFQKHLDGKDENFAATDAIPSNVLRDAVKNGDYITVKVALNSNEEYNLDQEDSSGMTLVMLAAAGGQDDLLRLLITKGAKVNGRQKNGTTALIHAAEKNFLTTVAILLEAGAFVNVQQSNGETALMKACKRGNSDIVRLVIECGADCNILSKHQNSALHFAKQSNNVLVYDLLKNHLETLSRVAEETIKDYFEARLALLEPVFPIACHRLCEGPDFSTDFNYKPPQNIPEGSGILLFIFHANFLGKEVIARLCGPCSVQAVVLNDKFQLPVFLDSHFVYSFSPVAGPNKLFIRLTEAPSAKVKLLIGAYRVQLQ
# Galactokinase (Homo sapiens), sequence (P51570 whole entry, looked up): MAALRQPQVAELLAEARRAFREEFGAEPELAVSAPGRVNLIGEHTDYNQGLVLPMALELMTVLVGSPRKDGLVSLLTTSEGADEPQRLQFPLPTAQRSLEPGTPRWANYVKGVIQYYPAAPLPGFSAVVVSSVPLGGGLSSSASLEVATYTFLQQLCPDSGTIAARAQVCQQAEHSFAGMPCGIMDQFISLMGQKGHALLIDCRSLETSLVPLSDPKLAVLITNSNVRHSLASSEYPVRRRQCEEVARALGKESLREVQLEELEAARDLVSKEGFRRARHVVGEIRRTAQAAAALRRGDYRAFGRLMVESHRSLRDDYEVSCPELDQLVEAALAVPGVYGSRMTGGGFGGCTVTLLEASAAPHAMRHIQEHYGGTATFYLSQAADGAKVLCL
# Guanine nucleotide-binding protein G(i) subunit alpha-1 (Homo sapiens), sequence (P63096 whole entry, looked up): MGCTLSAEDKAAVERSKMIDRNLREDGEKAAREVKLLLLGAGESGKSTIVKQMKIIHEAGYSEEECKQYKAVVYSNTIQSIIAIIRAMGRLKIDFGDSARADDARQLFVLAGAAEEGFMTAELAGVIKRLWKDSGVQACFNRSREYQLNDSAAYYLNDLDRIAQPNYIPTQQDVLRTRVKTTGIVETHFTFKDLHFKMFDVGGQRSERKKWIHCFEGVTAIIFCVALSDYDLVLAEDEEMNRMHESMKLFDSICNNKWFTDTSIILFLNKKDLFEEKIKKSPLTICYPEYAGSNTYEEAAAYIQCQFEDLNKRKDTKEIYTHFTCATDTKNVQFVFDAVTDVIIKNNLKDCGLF
# DNA repair nuclease/redox regulator APEX1 (Homo sapiens), sequence (P27695 whole entry, looked up): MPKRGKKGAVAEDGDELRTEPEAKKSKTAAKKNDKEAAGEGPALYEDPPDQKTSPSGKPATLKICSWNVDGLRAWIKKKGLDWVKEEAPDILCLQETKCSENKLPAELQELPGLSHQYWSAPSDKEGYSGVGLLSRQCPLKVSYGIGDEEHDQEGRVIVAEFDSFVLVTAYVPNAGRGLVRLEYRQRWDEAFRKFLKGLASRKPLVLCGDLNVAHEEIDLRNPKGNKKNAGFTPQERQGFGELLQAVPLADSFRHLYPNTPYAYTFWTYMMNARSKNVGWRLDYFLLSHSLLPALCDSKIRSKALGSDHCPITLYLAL
structure (smiles),measurement,setting,value
COc1[nH]c2ccc(F)cc2c1C(=O)OCC1CCN(CCNS(C)(=O)=O)CC1,"activity change, negative = inhibition",[1],1.52%
same,"activity change, negative = inhibition",[2],0.0444%
same,"activity, negative = inhibition",[3],16.9%
same,Potency,[4],> 46 µM
same,Potency,[5],inactive
same,Potency,[6],inactive
same,outcome,[7],inactive
same,Potency,[8],inactive
same,Potency,[9],inactive
same,Potency,[10],inactive
same,Potency,[11],inactive
same,outcome,[12],inactive
same,outcome,[13],inactive
same,outcome,[14],inactive
same,outcome,[15],inactive
same,Potency,[16],inactive
same,Potency,[17],inactive
same,Potency,[18],inactive
same,Potency,[19],7.94 µM (active)
same,Potency,[20],6.31 µM (active)
same,Potency,[21],7.08 µM (active)
same,Potency,[22],7.08 µM (active)
same,Potency,[23],inactive
same,Potency,[24],10 µM (active)
same,Potency,[25],5.01 µM (active)
same,outcome,[26],inactive
same,Potency,[27],inactive
same,Potency,[28],inactive
same,Potency,[29],inactive
same,Potency,[30],14.7 µM (active)
same,Potency,[31],inactive
same,outcome,[32],inactive
same,outcome,[33],inactive
same,Potency,[34],inactive
same,Potency,[35],inactive
same,Potency,[36],inactive
